Assay [1] is described as follows: Caspase-3/7 induction in HepG2 cells by small molecules, qHTS assay (AID 1346978). Also: nearly all actives have a fitted effect of over 15% in size. Also: potency is read from the fitted curve at half-maximal effect. The essentials:
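Caspase-3/7 induction was measured by Caspase-Glo 3/7 luminescence (30 min, room temperature) after a 17 hr compound exposure of wild-type HepG2 cells seeded at 2,000 per well and pre-incubated 5 hr.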

The nature of assay [2]: Caspase-3/7 induction in CHO-K1 cells by small molecules, qHTS cell viability counter screen (AID 1346979). Also: nearly all actives have a fitted effect of over 35% in size. Also: potency is read from the fitted curve at half-maximal effect. An outline of the steps: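 Following a 5hr settling period, CHO-K1 cells at 1,500 per well received DMSO-dissolved compounds. Cell viability was quantified 16hr later by CellTiter-Fluor fluorescence, measured after 1hr with reagent at 37C.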
Assay [3] in a line: Caspase-3/7 induction in CHO-K1 cells by small molecules, qHTS assay (AID 1346980). Also: nearly all actives have a fitted effect of over 15% in size. An outline of the steps:
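Luminescent Caspase-Glo 3/7 read (30min, room temperature) quantified apoptosis induction. Cells were wild-type CHO-K1, treated with compound for 17hr at 37 C and 5% CO2.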
(In general: Quantitative high-throughput screening tests each substance at several concentrations.)

Assay [4] in a line: Caspase-3/7 induction in HepG2 cells by small molecules, qHTS cell viability counter screen (AID 1346981). Also: nearly all actives have a fitted effect of over 30% in size. Also: potency is read from the fitted curve at half-maximal effect. As to activity change, negative = cytotoxicity: series mostly up to about 92 µM. An outline of the steps: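 CellTiter-Fluor fluorescence measured viability in the same wells used for Caspase-Glo 3/7. HepG2 (wild type) at 2,000 cells/well were pre-incubated 5 hr, dosed, and given reagent at 16 hr, with 1 hr further at 37C.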
Assay [5] addresses Nuclear receptor subfamily 1 group I member 2 (Homo sapiens) (UniProt O75469). Description: Human pregnane X receptor (PXR) small molecule agonists, qHTS assay (AID 1346982). Also: nearly all actives have a fitted effect of over 35% in size. Also: potency is read from the fitted curve at half-maximal effect. The essentials:
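Agonist mode: luminescence from ONE-Glo after 24 h compound exposure at 37C in HepG2 cells carrying hPXR-responsive CYP3A4 luciferase, plated in charcoal-stripped serum medium 5 h beforehand.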

Assay [6] has as its target Cytochrome P450 2D6 (Homo sapiens) (UniProt P10635). Description: Cytochrome P450 Family 2 Subfamily D Member 6 (CYP2D6) small molecule antagonists: luciferase reporter qHTS assay (AID 1671196). Also: nearly all actives have a fitted effect of over 50% in size. Also: potency is read from the fitted curve at half-maximal effect. As to activity change, negative = inhibition: series mostly up to about 120 µM. The essentials:
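CYP2D6 activity was followed as luminescence from its luciferin product after a 1 h NADPH-driven reaction at room temperature. Enzyme-substrate mix and compound were pre-incubated for 10 min, and the signal was read 20 min after adding detection reagent.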
Background: A reporter such as luciferase makes a cellular process visible.

Assay [7] deals with Cytochrome P450 2C19 (Homo sapiens) (UniProt P33261). Description: Cytochrome P450 Family 2 Subfamily C Member 19 (CYP2C19) small molecule antagonists: luciferase reporter qHTS assay (AID 1671197). Also: nearly all actives have a fitted effect of over 65% in size. Also: potency is read from the fitted curve at half-maximal effect. As to activity change, negative = inhibition: series mostly up to about 120 µM. An outline of the steps:
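P450-Glo CYP2C19 system: enzyme-substrate mix with compound 10 min at room temperature, then NADPH regeneration solution, 1 h at 37C. Proluciferin-to-luciferin conversion detected by luminescence after 20 min with detection reagent; ketoconazole as positive control.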

Assay [8] addresses Nuclear receptor subfamily 1 group I member 2 (Rattus norvegicus) (UniProt Q9R1A7). Description: Rat pregnane X receptor (rPXR) activation by small molecules, qHTS assay (AID 1346983). Also: nearly all actives have a fitted effect of over 20% in size. Conditions: rPXR luciferase reporter cells, One-Glo luminescence, 24 h; stronger effect = higher value. An outline of the steps:
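Luminescent readout (One-Glo luciferase, 30 min room temperature) followed 24 hr compound treatment at 37 C of rPXR cells plated 2,000 per well and preincubated 5hr; qHTS format with compounds delivered in DMSO.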

In assay [9] the target is Nuclear receptor subfamily 1 group I member 2 (Homo sapiens) (UniProt O75469). The experiment in a line: Human pregnane X receptor (PXR) activation by small molecules, qHTS assay (AID 1346985). Also: nearly all actives have a fitted effect of over 40% in size. An outline of the steps:
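DPX-2 cells (HepG2 co-transfected with a PXR response element and a CYP3A4-promoter luciferase construct) were seeded at 2,000 per well, rested 5 hr at 37C, then exposed to DMSO-dissolved compounds for 24 hr. Activation was read as luciferase luminescence.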

Several values for one entry are separate records, joined by “and”; a condition that tells them apart may be missing. Equal entries are not always repeated. Records with an inconclusive call do not appear. Some structures have more than one record in an assay (separate samples or runs), and their calls can disagree. Activity calls are given as the source filed them. Calls follow the shape of the dose curve; as a rule, active = well fitted curve in the direction sought with a large enough effect in the repeat runs; inconclusive = weak or mixed curves; inactive = no such curve, though single readings can be large; an effect the other way counts as inactive or inconclusive.
% is scaled to controls: 0 for no effect and ±100 for the full control effect.

Sequence of Cytochrome P450 2C19 (Homo sapiens) (P33261 whole entry, looked up): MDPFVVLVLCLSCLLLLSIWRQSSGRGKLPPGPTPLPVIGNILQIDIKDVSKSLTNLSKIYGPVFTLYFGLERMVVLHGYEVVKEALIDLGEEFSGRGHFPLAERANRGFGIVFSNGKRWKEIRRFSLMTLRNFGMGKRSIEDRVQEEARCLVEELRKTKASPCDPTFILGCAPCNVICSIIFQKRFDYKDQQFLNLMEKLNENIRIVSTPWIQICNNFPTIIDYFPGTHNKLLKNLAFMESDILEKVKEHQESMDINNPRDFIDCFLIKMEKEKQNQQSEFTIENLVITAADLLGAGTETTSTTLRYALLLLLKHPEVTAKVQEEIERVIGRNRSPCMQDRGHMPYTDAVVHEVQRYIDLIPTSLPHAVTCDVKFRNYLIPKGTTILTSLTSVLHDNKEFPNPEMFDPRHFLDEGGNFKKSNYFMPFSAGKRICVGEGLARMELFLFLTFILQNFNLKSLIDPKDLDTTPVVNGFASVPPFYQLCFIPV
Sequence of Nuclear receptor subfamily 1 group I member 2 (Homo sapiens) (O75469 whole entry, looked up): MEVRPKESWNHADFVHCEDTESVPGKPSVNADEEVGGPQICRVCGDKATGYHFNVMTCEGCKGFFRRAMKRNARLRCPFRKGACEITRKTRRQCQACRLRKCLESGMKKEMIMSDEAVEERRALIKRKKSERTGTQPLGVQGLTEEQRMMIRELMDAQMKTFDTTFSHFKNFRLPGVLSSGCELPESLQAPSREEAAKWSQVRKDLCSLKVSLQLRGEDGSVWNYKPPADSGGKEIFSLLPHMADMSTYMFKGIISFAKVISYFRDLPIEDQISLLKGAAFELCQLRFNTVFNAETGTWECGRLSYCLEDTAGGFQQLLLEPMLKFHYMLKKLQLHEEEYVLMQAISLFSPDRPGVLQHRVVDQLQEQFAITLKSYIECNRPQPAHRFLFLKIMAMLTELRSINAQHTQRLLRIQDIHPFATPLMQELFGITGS
Sequence of Cytochrome P450 2D6 (Homo sapiens) (P10635 whole entry, looked up): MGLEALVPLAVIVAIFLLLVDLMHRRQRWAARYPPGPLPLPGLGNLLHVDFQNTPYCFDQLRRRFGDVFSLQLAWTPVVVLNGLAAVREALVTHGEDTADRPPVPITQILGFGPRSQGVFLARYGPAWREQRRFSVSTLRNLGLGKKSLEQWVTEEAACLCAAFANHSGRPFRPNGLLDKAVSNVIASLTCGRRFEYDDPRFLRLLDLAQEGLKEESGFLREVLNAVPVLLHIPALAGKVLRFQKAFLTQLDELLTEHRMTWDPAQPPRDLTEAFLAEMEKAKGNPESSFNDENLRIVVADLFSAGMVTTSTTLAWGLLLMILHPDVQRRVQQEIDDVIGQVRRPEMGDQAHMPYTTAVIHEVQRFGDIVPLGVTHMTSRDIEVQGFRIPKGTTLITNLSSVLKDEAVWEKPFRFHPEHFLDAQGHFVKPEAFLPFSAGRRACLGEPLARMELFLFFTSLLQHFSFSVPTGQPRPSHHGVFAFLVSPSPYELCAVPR
Sequence of Nuclear receptor subfamily 1 group I member 2 (Rattus norvegicus) (Q9R1A7 whole entry, looked up): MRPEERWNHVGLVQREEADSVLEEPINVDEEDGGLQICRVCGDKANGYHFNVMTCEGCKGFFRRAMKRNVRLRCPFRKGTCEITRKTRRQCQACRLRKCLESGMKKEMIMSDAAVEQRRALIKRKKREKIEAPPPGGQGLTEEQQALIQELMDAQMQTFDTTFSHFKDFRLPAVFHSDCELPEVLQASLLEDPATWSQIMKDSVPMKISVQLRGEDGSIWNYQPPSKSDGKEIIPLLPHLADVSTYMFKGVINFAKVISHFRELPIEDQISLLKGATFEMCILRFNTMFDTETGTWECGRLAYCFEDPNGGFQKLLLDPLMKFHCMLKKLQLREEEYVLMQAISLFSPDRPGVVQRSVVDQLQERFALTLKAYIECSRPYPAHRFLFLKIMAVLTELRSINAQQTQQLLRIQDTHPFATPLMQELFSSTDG

As for `O=C1OC2(c3ccc(O)cc3Oc3cc(O)ccc32)c2ccc(N=C=S)cc21`, the Potency result in [1], in assay [2], in [3], in assay [4], in assay [5] and in [6] was “inactive” throughout. For the same compound, the Potency in [7] was 72.3 µM (active).
On to `CCCCCCCCCCCCCC[N+](C)(C)Cc1ccccc1`, for which the Potency was 62.1 µM (active) in assay [1]; 43.9 µM (active) and 33.5 µM (active) and 17.8 mM (active) in assay [2]; 908 nM (active) and 1.1 µM (active) in assay [6]. For the same compound, the Potency result in assay [3], in [5] and in assay [9] was “inactive” throughout. In addition, the max activation in assay [8] was -5.38% (inactive).
As to `C/C=C/C=C/COC(=O)C(C)C`, the Potency entry in assay [1], in [3] and in [6] was “inactive” each time. In addition, the Potency in assay [2] was 54.5 µM (active); in assay [5], 43.3 µM (active); in [7] it was 79.6 µM (active).
`Cc1cc(C(C)(C)C)c(O)c(C)c1Cn1c(=O)n(Cc2c(C)cc(C(C)(C)C)c(O)c2C)c(=O)n(Cc2c(C)cc(C(C)(C)C)c(O)c2C)c1=O`: the Potency result in [1], in assay [3] and in assay [4] was “inactive” each time. The Potency in assay [2] is 27.3 µM (active); in assay [7], 6.33 µM (active).
Turning to `CCOC(=O)NNc1ccc(N(CC)CC(C)O)nn1` (centres undefined), the Potency result in [1], in assay [2], in assay [3], in assay [5] and in assay [6] was “inactive” in each case.
With `CN(C)Cc1cc(C(C)(C)C)c(O)c(C(C)(C)C)c1`, the Potency entry in assay [1], in assay [2], in [3] and in assay [4] was “inactive” in each case. Also, the Potency in [7] is 10 µM (active).
For `CCCCCCCCCCCC(=O)OCC(C)OC(=O)CCCCC(=O)O` (centres undefined), the Potency result in assay [1], in [2], in [3], in [5] and in [6] was “inactive” each time.
In the case of `CCCCCCC1CCCC(=O)O1` (centres undefined), the Potency result in assay [1], in assay [2], in [3], in assay [4] and in assay [7] was “inactive” throughout.
`COC(=O)c1ccccc1OC`: the Potency result in assay [1], in [2], in assay [3], in [4], in assay [5] and in assay [7] was “inactive” throughout.
Consider `CCCCNS(=O)(=O)c1ccc(C)cc1`, for which the Potency entry in assay [1], in assay [2], in assay [3] and in [4] was “inactive” throughout. For the same compound, the Potency in assay [7] was 5.64 µM (active).
On to `O=C(/C=C/c1ccccc1)OC/C=C/c1ccccc1`, for which the Potency result in [1], in [2], in [3] and in assay [4] was “inactive” each time. Moreover, the Potency in assay [7] was 35.6 µM (active).
For the compound `COC1=C(OC)C(=O)C(CCCCCCCCCCO)=C(C)C1=O`, the Potency entry in [1], in assay [3], in [5] and in assay [9] was “inactive” in each case. The Potency in assay [2] is 23.7 µM (active); in assay [6], 34.7 µM (active); in assay [7] it was 4.9 µM (active). Further, the max activation in assay [8] was 4.16% (inactive).
Turning to `CC1=Nc2ccccc2C1(C)C`, the Potency entry in assay [1], in assay [2], in [3] and in assay [4] was “inactive” each time. Besides, the results for the Potency in assay [6] and in [7] were 71.1 µM (active) and 63.4 µM (active), respectively.
On to `O[C@@H]([C@H](O)[C@H](O)CBr)[C@H](O)CBr`, for which the Potency entry in [1], in assay [2], in assay [3], in [5], in assay [9] and in assay [6] was “inactive” in each case. Moreover, the max activation in assay [8] was -0.988% (inactive).
Consider `CC(C)OC(=O)C(O)(CC(=O)O)CC(=O)O`, for which the Potency entry in assay [1], in [2], in [3] and in assay [6] was “inactive” throughout. Further, the Potency is 48.6 µM (active) in assay [5] and 35.6 µM (active) in assay [7].
For the compound `Cc1ccc(O)c(O)c1`, the Potency result in assay [1], in assay [3], in assay [6] and in assay [7] was “inactive” each time. Further, the results for the Potency in assay [2] and in assay [5] were 52.9 µM (active) and 59.4 µM (active), respectively.
Consider `Cc1cc(-n2nc3ccc(Cl)cc3n2)c(O)c(C(C)(C)C)c1`, for which the Potency entry in assay [1], in assay [2], in assay [3], in assay [5], in [9] and in [6] was “inactive” in each case. The max activation in [8] is -2.8% (inactive).
`Cc1cc(-c2ccc(N=Nc3cc(S(=O)(=O)O)c4ccccc4c3N)c(C)c2)ccc1N=Nc1cc(S(=O)(=O)O)c2ccccc2c1N`: the Potency entry in assay [1] and in assay [3] was “inactive” in each case. Moreover, the Potency in assay [2] is 54.8 µM (active); in [5], 19.4 µM (active); in assay [6], 2.26 µM (active).
Turning to `O=S(=O)(O)c1ccc(N=Nc2c(O)ccc3ccccc23)cc1`, the Potency result in [1] and in assay [3] was “inactive” in each case. The values for the Potency in assay [2], in [4] and in assay [6] were 30.6 µM (active), 30.6 µM (active) and 35.6 µM (active), respectively.
With `C[C@H]1NCc2cc(-c3ccc4c(=O)c(C(=O)O)cn(C5CC5)c4c3OC(F)F)ccc21`, the caspase activation in [1] was -1.73% [at 19 µM] (inactive). Further, the activity change, negative = cytotoxicity in assay [2] is 0.359% [at 19 µM] (inactive); in assay [4], -1.4% [at 19 µM] (inactive). In addition, the caspase-3/7 activation in assay [3] was 0.0016% [at 19 µM] (inactive). Also, the activation in assay [5] was -6.61% [at 19 µM] (inactive). Further, the activity change, negative = inhibition in [7] was -6.59% [at 23.6 µM] (inactive).
In the case of `C1CCC(SSC2CCCCC2)CC1`, the Potency result in assay [1], in [2], in [3], in assay [5], in assay [6] and in [7] was “inactive” throughout.
Turning to `CC(=O)Oc1cc2c(s1)CCN(C(C(=O)C1CC1)c1ccccc1F)C2` (centres undefined), the Potency result in assay [1], in [2] and in assay [3] was “inactive” each time. Further, the Potency in assay [5] was 26.6 µM (active); in assay [6], 8.71 µM (active); in assay [7] it was 6.92 µM (active).
Take `O=C(O)c1cc(N=Nc2ccc([N+](=O)[O-])cc2)ccc1O`: the Potency entry in assay [1] and in assay [3] was “inactive” each time. The Potency was 47.7 µM (active) in assay [2], 0.301 µM (active) in [5] and 39.2 µM (active) in [7].
For the compound `O=C(O)CN(CCN(CC(=O)O)CC(=O)O)CC(=O)O`, the caspase activation in [1] was -0.861% [at 3.27 µM] (inactive). In addition, the activity change, negative = cytotoxicity was 5.31% [at 3.27 µM] (inactive) in [2] and -2.26% [at 3.27 µM] (inactive) in assay [4]. Also, in [3], the caspase-3/7 activation is -0.0599% [at 3.27 µM] (inactive). The max activation in assay [8] was -0.541% (inactive).
As to `CCC(=O)C(=O)CC`, the Potency entry in assay [1], in assay [2], in [3] and in [4] was “inactive” throughout. The Potency in assay [5] was 18 µM (active); in [7] it was 41.6 µM (active).
As for `NC[C@H]1O[C@H](O[C@H]2[C@H](O[C@@H]3O[C@H](CO)[C@@H](O)[C@H]3O)C(O)[C@H](N)C[C@@H]2N)[C@H](N)[C@@H](O)[C@@H]1O` (some centres undefined), the caspase activation in assay [1] is -1.04% [at 8.39 µM] (inactive). Also, the activity change, negative = cytotoxicity in assay [2] was 6.09% [at 8.39 µM] (inactive); in [4], 8% [at 8.39 µM] (inactive). The caspase-3/7 activation in [3] is -0.0652% [at 8.39 µM] (inactive). The max activation in assay [8] is 3.62% (inactive). Further, in assay [6], the activity change, negative = inhibition was -0.538% [at 10.5 µM] (inactive).
In the case of `Nc1nc(-c2ccccc2)cs1`, the Potency result in assay [1], in [2] and in assay [3] was “inactive” in each case. Moreover, the Potency was 27.2 µM (active) in assay [5], 12.6 µM (active) in assay [6] and 5.01 µM (active) in assay [7].
Turning to `C=C(CC)C(=O)c1ccc(OCC(=O)O)c(Cl)c1Cl`, the Potency entry in assay [1], in assay [3], in [5] and in assay [7] was “inactive” in each case. For the same compound, the Potency was 68.1 µM (active) and inactive in [2]; 30.4 µM (active) in assay [4].
As to `O=C1CCCCCCCCCCCCCCCO1`, the Potency result in [1], in [2], in [3], in assay [5], in assay [6] and in assay [7] was “inactive” each time.

The values above are taken from PubChem BioAssay (Tox21).
